Consider twelve compounds from PubChem BioAssay (EPA / NIEHS).

Where “and” joins values, the source holds several entries; their conditions need not be identical. Equal values may be shown once. A structure can be active in one record and inactive in another. Calls of active or inactive are those of the source. How the source made its calls: active means hit-call score of the fitted dose curve at least 0.9, where 1 is the maximum; inactive means score below 0.9.

The nature of this assay: CCTE_Mundy_HCI_Cortical_Synap_Neur_Matur_NeuriteLength: CCTE's Synaptogenesis and Neurite Maturation Assay in rat cortical cells for Neurite Length, Mundy Lab (AID 2284214). The gist of the method:
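Read-out: high-content imaging of MAP2-labelled neurites, with synaptophysin and Hoechst co-stain, in rat cortical cultures fixed at DIV 12. Activity fitted in positive direction relative to DMSO baseline.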
The AC50 is the midpoint of the concentration-response curve, whichever way the signal moves. On to `CC[C@H](C)[C@H]1O[C@]2(C=C[C@@H]1C)C[C@@H]1C[C@@H](C/C=C(\C)[C@@H](O[C@H]3C[C@H](OC)[C@@H](O[C@H]4C[C@H](OC)[C@@H](O)[C@H](C)O4)[C@H](C)O3)[C@@H](C)/C=C/C=C3\CO[C@@H]4[C@H](O)C(C)=C[C@@H](C(=O)O1)[C@]34O)O2` (tested in a mixture with another compound), for which the AC50 is 1.08 µM (active).
For `O=S(=O)(O)C(F)(F)C(F)(F)C(F)(F)C(F)(F)C(F)(F)C(F)(F)C(F)(F)C(F)(F)F`, the call was inactive.
Regarding `COP(=S)(OC)Oc1ccc([N+](=O)[O-])cc1`, the half-maximal activity concentration (AC50) was 15 µM (active).
`CCC(C)(C)C(=O)OC1=C(c2ccc(Cl)cc2Cl)C(=O)OC12CCCCC2`: the result was inactive.
On the same count and under the same terms, with `O=C(O)C(F)(F)C(F)(F)C(F)(F)C(F)(F)C(F)(F)C(F)(F)C(F)(F)F` the entry was “inactive”.
As for `CC(C)N(C(=O)COc1nnc(C(F)(F)F)s1)c1ccc(F)cc1`, the call was inactive.
Take `CC1(c2ccc(Oc3ccccc3)cc2)OC(=O)N(Nc2ccccc2)C1=O` (stereo not drawn): the half-maximal activity concentration (AC50) is 44.1 µM (active).
For the compound `O=C(O)COc1ccc(Cl)cc1Cl`, the outcome was inactive.
Same read-out and setting: the value for `COP(=O)(OC)OC=C(Cl)Cl` was “inactive”.
Take `CC1(C)C(C=C(Cl)Cl)C1C(=O)OC(C#N)c1ccc(F)c(Oc2ccccc2)c1` (stereo not drawn): the AC50 was 33.1 µM (active) and 2.98 µM (active).
As for `CNC(=O)CSP(=S)(OC)OC`, the AC50 was 50 µM (active) and the compound was called inactive.
With `O=[N+]([O-])/N=C1\NCCN1Cc1ccc(Cl)nc1`, the compound was classed as inactive.
